Source: PubChem BioAssay (EPA / NIEHS)
Several values for one entry are separate records, joined by “and”; a condition that tells them apart may be missing. Equal values may be shown once. Some compounds were tested as several samples or in several runs, with calls that do not always agree. Activity calls are given as the source filed them. The calls were made as follows: active = hit-call score of the fitted dose curve at least 0.9, where 1 is the maximum; inactive = score below 0.9.

Experiments:
[1] = read-out: Interleukin 2 (IL2), IL2 (gene 3558); experiment: BSK_BT_xIL2: BioMAP Diversity Plus: BT Assay for Interleukin 2 (IL2) Biomarker Activity (AID 2284245); details: primary human B cells with PBMC
How it was run: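 Secreted IL-2 was read by Luminex xMAP from B cells co-cultured with PBMC (human primary) 24 h post-dosing; activity was analysed as gain of signal relative to DMSO vehicle.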

[2] = read-out: Collagen IV, COL4A1 (gene 1282); experiment: BSK_MyoF_CollagenIV: BioMAP Diversity Plus: MyoF Assay for Collagen IV Biomarker Activity (AID 2284247); details: primary human lung fibroblasts
How it was run: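 Collagen IV quantified by ELISA in human lung fibroblast cultures 24 h after chemical treatment, with DMSO as baseline. Parallel SRB staining (0.1% SRB after TCA fixation, 560 nm) flags overt cytotoxicity.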

Decorin, DCN (gene 1634) = experiment: BSK_MyoF_Decorin: BioMAP Diversity Plus: MyoF Assay for Decorin Biomarker Activity (AID 2284265); details: primary human lung fibroblasts
How it was run: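 Lung fibroblast cultures, 24 h chemical exposure. Decorin by ELISA, positive fitting direction, DMSO baseline.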

[3] = BSK_MyoF_SRB: Viability Assessment in the BioMAP Diversity Plus: MyoF Assay (AID 2284267); details: primary human lung fibroblasts;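 also: total protein by SRB absorbance in parallel cultures as cytotoxicity measure; cells assessed 24 h after compound addition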
How it was run: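 Cytotoxicity read-out: after 10% TCA fixation, parallel human lung fibroblast cultures were stained with 0.1% SRB at 24 h post-dosing and read at 560 nm; DMSO served as baseline.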

[4] = read-out: Matrix Metallopeptidase 1 (MMP1), MMP1 (gene 4312); experiment: BSK_MyoF_MMP1: BioMAP Diversity Plus: MyoF Assay for Matrix Metallopeptidase 1 (MMP1) Biomarker Activity (AID 2284268); details: primary human lung fibroblasts
How it was run: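 MMP1 measured by ELISA 24 h after dosing primary human lung fibroblasts; cytotoxicity checked in parallel cultures by sulforhodamine B total-protein staining read at 560 nm.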

[5] = read-out: Monokine induced gamma interferon (MIG), CXCL9 (gene 4283); experiment: BSK_KF3CT_MIG: BioMAP Diversity Plus: KF3CT Assay for Monokine induced gamma interferon (MIG) Biomarker Activity (AID 2284248); details: primary human keratinocytes with fibroblasts
How it was run: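 The assay uses a co-culture of human keratinocytes and foreskin fibroblasts. Measurement occurs 24 hours after dosing, with MIG detected by ELISA and the DMSO control as baseline.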

[6] = read-out: Collagen I, COL1A1 (gene 1277); experiment: BSK_hDFCGF_CollagenI: BioMAP Diversity Plus: hDFCGF Assay for Collagen I Biomarker Activity (AID 2284250); details: primary human foreskin fibroblasts
How it was run: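 Collagen I quantified by ELISA 24 h after chemical dosing of human dermal fibroblast primary cells, with parallel SRB staining (0.1%, TCA-fixed, 560 nm) for overt cytotoxicity.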

[7] = read-out: Interferon-inducible T-cell alpha chemoattractant (ITAC), CXCL11 (gene 6373); experiment: BSK_hDFCGF_ITAC: BioMAP Diversity Plus: hDFCGF Assay for Interferon-inducible T-cell alpha chemoattractant (ITAC) Biomarker Activity (AID 2284251); details: primary human foreskin fibroblasts
How it was run: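 Chemical dosing of primary human foreskin fibroblast cultures preceded ELISA measurement of I-TAC at 24 h. Response was analysed in the positive direction using DMSO as baseline, while parallel SRB staining measured cytotoxicity.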

[8] = read-out: Plasminogen activator inhibitor-1 (PAI1), SERPINE1 (gene 5054); experiment: BSK_KF3CT_PAI1: BioMAP Diversity Plus: KF3CT Assay for Plasminogen activator inhibitor-1 (PAI1) Biomarker Activity (AID 2284252); details: primary human keratinocytes with fibroblasts
How it was run: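 PAI-1 levels quantified by ELISA after 24 h compound exposure of primary human skin keratinocytes co-cultured with fibroblasts. Activity is the gain relative to DMSO; cytotoxicity tracked in parallel cultures via SRB staining.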

[9] = read-out: Interleukin-8 (IL8), CXCL8 (gene 3576); experiment: BSK_KF3CT_IL8: BioMAP Diversity Plus: KF3CT Assay for Interleukin-8 (IL8) Biomarker Activity (AID 2284254); details: primary human keratinocytes with fibroblasts
How it was run: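 ELISA detection of IL-8 from a human skin co-culture, keratinocytes with foreskin fibroblasts, at 24 h following chemical exposure, with gain of signal scored against DMSO controls.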

[10] = read-out: Intercellular Adhesion Molecule 1 (ICAM1), ICAM1 (gene 3383); experiment: BSK_BE3C_ICAM1: BioMAP Diversity Plus: BE3C Assay for Intercellular Adhesion Molecule 1 (ICAM1) Biomarker Activity (AID 2284278); details: primary human bronchial epithelial cells
How it was run: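 ICAM-1 quantified by ELISA and fitted against DMSO baseline, 24 h post-dosing in BE3C cultures of primary human lung bronchial epithelial cells. Cytotoxicity checked in parallel cultures by total protein SRB staining.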

[11] = read-out: Interferon-inducible T-cell alpha chemoattractant (ITAC), CXCL11 (gene 6373); experiment: BSK_BE3C_ITAC: BioMAP Diversity Plus: BE3C Assay for Interferon-inducible T-cell alpha chemoattractant (ITAC) Biomarker Activity (AID 2284279); details: primary human bronchial epithelial cells
How it was run: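 Steps: dose human bronchial epithelial cells with chemical; incubate 24 h; measure I-TAC by ELISA; fit endpoint in positive direction against DMSO control. Cytotoxicity was checked in parallel cultures by SRB staining at harvest.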

[12] = read-out: Interleukin-8 (IL8), CXCL8 (gene 3576); experiment: BSK_BE3C_IL8: BioMAP Diversity Plus: BE3C Assay for Interleukin-8 (IL8) Biomarker Activity (AID 2284280); details: primary human bronchial epithelial cells
How it was run: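 Measured at 24 h after treatment, IL-8 from human primary bronchial epithelial cells is determined by ELISA, and the response is modelled as increasing relative to DMSO negative control.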

[13] = read-out: Epidermal growth factor receptor (EGFR), EGFR (gene 1956); experiment: BSK_BE3C_EGFR: BioMAP Diversity Plus: BE3C Assay for Epidermal growth factor receptor (EGFR) Biomarker Activity (AID 2284281); details: primary human bronchial epithelial cells
How it was run: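 Measured 24 h after dosing in primary human bronchial epithelial cultures, EGFR was read by ELISA; gain of signal over DMSO control defined activity.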

KRT18 (gene 3875) = experiment: BSK_BE3C_Keratin818: BioMAP Diversity Plus: BE3C Assay for Keratin 818 Biomarker Activity (AID 2284282); details: primary human bronchial epithelial cells
How it was run: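 ELISA readout of Keratin 8/18 in human primary bronchial epithelial cultures after 24 h chemical exposure, DMSO baseline. Parallel SRB staining (0.1%, TCA-fixed, 560 nm) served as cytotoxicity check.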

[14] = read-out: Matrix Metallopeptidase 9 (MMP9), MMP9 (gene 4318); experiment: BSK_BE3C_MMP9: BioMAP Diversity Plus: BE3C Assay for Matrix Metallopeptidase 9 (MMP9) Biomarker Activity (AID 2284283); details: primary human bronchial epithelial cells
How it was run: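 Cells were dosed, incubated 24 h, then assayed for MMP-9 by ELISA; activity was fitted upward against DMSO. The system used human lung primary bronchial epithelial cells, with SRB total-protein staining run alongside for cytotoxicity.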

[15] = read-out: Plasminogen activator inhibitor-1 (PAI1), SERPINE1 (gene 5054); experiment: BSK_CASM3C_PAI1: BioMAP Diversity Plus: CASM3C Assay for Plasminogen activator inhibitor-1 (PAI1) Biomarker Activity (AID 2284284); details: primary human coronary artery smooth muscle cells;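 also: PAI-1 protein level measured by ELISA 24 h after dosing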
[16] = read-out: Monocyte Chemoattractant Protein-1 (MCP1), CCL2 (gene 6347); experiment: BSK_hDFCGF_MCP1: BioMAP Diversity Plus: hDFCGF Assay for Monocyte Chemoattractant Protein-1 (MCP1) Biomarker Activity (AID 2284285); details: primary human foreskin fibroblasts
How it was run: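 MCP-1 ELISA readout was taken 24 hours after dosing primary human dermal fibroblasts in the hDFCGF system, with DMSO as baseline. Parallel sulforhodamine B staining of total protein tracked overt cytotoxicity.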

[17] = read-out: Intercellular Adhesion Molecule 1 (ICAM1), ICAM1 (gene 3383); experiment: BSK_hDFCGF_ICAM1: BioMAP Diversity Plus: hDFCGF Assay for Intercellular Adhesion Molecule 1 (ICAM1) Biomarker Activity (AID 2284287); details: primary human foreskin fibroblasts
How it was run: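 ICAM-1 ELISA readout 24 h after dosing, DMSO as baseline, in human dermal foreskin fibroblast cultures. Cytotoxicity checked in parallel wells by SRB staining (0.1% SRB, 10% TCA fixation, 560 nm).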

[18] = read-out: TIMP metallopeptidase inhibitor 2 (TIMP2), TIMP2 (gene 7077); experiment: BSK_hDFCGF_TIMP2: BioMAP Diversity Plus: hDFCGF Assay for TIMP metallopeptidase inhibitor 2 (TIMP2) Biomarker Activity (AID 2284289); details: primary human foreskin fibroblasts
How it was run: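 Primary human foreskin fibroblasts in the hDFCGF system, dosed for 24 h; TIMP-2 level measured by ELISA, fitted in the positive direction against DMSO; cytotoxicity checked in parallel by sulforhodamine B total protein staining.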

Measured: AC50

CC(=O)C1(C)CC2=C(CCCC2(C)C)CC1C (stereo unspecified)
inactive: [1] | Decorin, DCN (gene 1634)
active: [2] 11.9 µM | [3] 14.6 µM | [4] 4.66 µM

CN(C)C(=O)Nc1ccc(Oc2ccc(Cl)cc2)cc1
active: [1] 20 µM
inactive: [2] | Decorin, DCN (gene 1634) | [3] | [4]

CCCCN(CCCC)C(=O)N(CCCC)CCCC
inactive: Decorin, DCN (gene 1634)
active: [1] 32.5 µM | [2] 8.89 µM | [3] 11 µM | [4] 7.64 µM

CCN(CC)C(=O)N(CC)CC
inactive: [1] | [2] | Decorin, DCN (gene 1634) | [3] | [4]

O=C1OC2(c3ccccc31)c1ccc(O)c(Br)c1Oc1c2ccc(O)c1Br
inactive: [1] | Decorin, DCN (gene 1634) | [3] | [4]
active: [2] 4.52 µM

CCCCOC(=O)CCCCCCCC(=O)OCCCC
inactive: [1] | [2] | Decorin, DCN (gene 1634) | [3] | [4]

CC(=O)Nc1ccc(C(=O)CCl)cc1
active: [1] 5.57 µM | [2] 16.9 µM | [3] 29.3 µM
inactive: Decorin, DCN (gene 1634) | [4]

CN(C)C(=S)SC(=S)N(C)C
inactive: [2] | Decorin, DCN (gene 1634) | [3]
active: [1] 0.432 µM | [4] 29.4 µM

c1ccc(Oc2ccccc2)cc1
inactive: [1] | [2] | Decorin, DCN (gene 1634) | [3] | [4]

CC(=O)c1c(C)c([N+](=O)[O-])c(C(C)(C)C)c([N+](=O)[O-])c1C
inactive: [1] | [2] | Decorin, DCN (gene 1634) | [3] | [4]

c1ccc2cc(Nc3ccc(Nc4ccc5ccccc5c4)cc3)ccc2c1
inactive: [1] | [2] | Decorin, DCN (gene 1634) | [3] | [4]

CC(C)(C)CC(C)(C)c1ccc(OCCOCC[N+](C)(C)Cc2ccccc2)cc1
inactive: Decorin, DCN (gene 1634) | [4]
active: [1] 6.28 µM | [2] 8.51 µM | [3] 7.98 µM

CC(C=O)Cc1ccc(C(C)(C)C)cc1 (stereo unspecified)
inactive: [1] | [2] | Decorin, DCN (gene 1634) | [3] | [4]

COc1cc(Cl)c(OC)cc1N
inactive: [1] | [2] | Decorin, DCN (gene 1634) | [3] | [4]

COc1ccc(OC)c(N=Nc2c(O)ccc3ccccc23)c1
active: [3] 6.83 µM | [4] 10.3 µM
inactive: [1] | [2] | Decorin, DCN (gene 1634)

C=C(C)[C@H]1CC=C(C)C(=O)C1
inactive: [1] | [2] | Decorin, DCN (gene 1634) | [3] | [4]

O=C1OC[C@H](Cc2cccc(O)c2)[C@H]1Cc1cccc(O)c1
inactive: [1] | [2] | Decorin, DCN (gene 1634) | [3] | [4]

C1=CC2C3C=CC(C3)C2C1 (stereo unspecified)
inactive: [1] | [2] | Decorin, DCN (gene 1634) | [3] | [4]

CS(=O)(=O)c1ccc(C2=C(c3ccccc3)C(=O)OC2)cc1
inactive: [1] | [2] | Decorin, DCN (gene 1634) | [3] | [4]

COc1ccc(CCN2CCC(Nc3nc4ccccc4n3Cc3ccc(F)cc3)CC2)cc1
active: [1] 6.51 µM | [3] 7.48 µM | [4] 3.79 µM
inactive: [2] | Decorin, DCN (gene 1634)

C=C(C)C(=O)OCCOCCOCCOCCOC(=O)C(=C)C
inactive: [1] | [2] | Decorin, DCN (gene 1634) | [3] | [4]

CC1(C)C2=CCCC(C)(C)[C@]23CC[C@H]1C3
inactive: [1] | [2] | Decorin, DCN (gene 1634)
active: [3] 30.9 µM | [4] 31.2 µM

CN(c1nccc(=O)[nH]1)C1CCN(c2nc3ccccc3n2Cc2ccc(F)cc2)CC1
inactive: [2] | Decorin, DCN (gene 1634) | [3] | [4]
active: [1] 9.2 µM

C=CC(C)(O)CCC=C(C)C (stereo unspecified)
not listed: [1] | [2] | Decorin, DCN (gene 1634) | [3] | [4]
inactive: all other assays above

CCCCCCC(CO)CCCC (stereo unspecified)
active: [5] 35.5 µM | [6] 36.4 µM and 30.8 µM | [7] 33.1 µM and 34.8 µM | [8] 32.7 µM and 31 µM | [9] 28.9 µM and 32.5 µM | [10] 20 µM | [16] 30.9 µM and 35 µM | [17] 35.6 µM and 34.7 µM | [18] 30.6 µM and 37.3 µM
inactive: [10] | [11] | [12] | [13] | KRT18 (gene 3875) | [14] | [15]

O=C1c2ccccc2C(=O)c2c(O)ccc(O)c21
active: [1] 3.97 µM | [4] 3.25 µM
inactive: [2] | Decorin, DCN (gene 1634) | [3]
